Laboratory results taken from PubChem BioAssay AID932 (The Scripps Research Institute Molecular Screening Center, 2007).
Among all 200,000 compounds or so, about 5,100 (2.5%) were called active. The list comes from a sample in which actives are over-represented; it also holds similar structures and randomly drawn compounds. Values without a mark were called inactive.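 Rule for the calls: active = activation above the screen-wide mean activation plus 3 SD (cut at about 130% in these data); inactive = the rest.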

Assay: potentiators of IFN-gamma driven STAT1 reporter – cell-based, HTS, luciferase reporter, primary screen (AID 932);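 note: raw ratio to IFN-gamma control signal so 100% means no change and 0% no light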
Conditions: NIH 3T3 STAT1-luciferase reporter, luminescence, at 5.5 µM, stronger effect = higher value, 100% = IFN-gamma alone, no compound

First: CN(NC(=O)C1CC(=O)N(c2ccccc2)C1)C1=NS(=O)(=O)c2ccccc21 (stereo not given)
Second: O=C(c1cccc2ccccc12)N1CCN(c2ccccc2F)CC1
The activation (% of control) of the first is lower: 97.3% for the first, 101% for the second.

Compared with O=C(CCS(=O)(=O)c1cccc2nsnc12)N1CCN(c2ccccc2F)CC1, Cn1c(=N)n(CC(O)c2cccs2)c2ccccc21 (stereo not given) is lower in activation (% of control): 106% for the first, 95.5% for the second.

First: COc1cc(CN2CCN(Cc3ccc(C)cc3)CC2)c([N+](=O)[O-])cc1OC
Second: COc1ccc(CCNC(=O)C(=O)NCc2ccccc2C)cc1OC
The activation (% of control) of the first is lower: 90.7% for the first, 96.8% for the second.

Going from Cc1cc(C)nc(-n2ncc3c2CC(c2ccc(C(C)C)cc2)CC3=O)n1 (stereo not given) to CCn1c(CSc2nc(C)cc(C)n2)nnc1SCC(N)=O, the activation (% of control) falls from 104% to 103%.

Going from Cc1cc(C)cc(C(=O)NC2C(=O)N3C(C(=O)O)=C(CSc4nnc(C)s4)CSC23)c1 (stereo not given) to COc1cc(NC(=O)c2ccc3c(c2)OCO3)ccc1NC(=O)c1cccs1, the activation (% of control) rises from 93.1% to 101%.

First: c1n[nH]c(NCc2ccc3c(c2)OCO3)n1
Second: O=C(N/N=C/c1ccc2c(c1)OCO2)c1ccc(Cn2cc([N+](=O)[O-])cn2)o1
The activation (% of control) of the first is lower: 89.7% for the first, 109% for the second.

First: COc1cccc(CC2(CO)CCCN(CC3=Cc4cc(OC)ccc4OC3)C2)c1 (stereo not given)
Second: COc1ccc(N=C2SC(C(=O)Nc3ccc(F)cc3)CC(=O)N2C)cc1 (stereo not given)
The activation (% of control) of the first is higher: 92% for the first, 88.3% for the second.

CCOC(=O)c1ccc(NC(=O)c2cc(=O)[nH]c3ccccc23)cc1 and Cc1ccc2nc(-c3ccc(NC(=O)CN(C)S(=O)(=O)c4ccccc4)cc3)sc2c1 are the same in activation (% of control): 102% for the first, 102% for the second.

First: COC(=O)[C@H]1Cc2cnoc2C[C@]1(C)C(=O)O
Second: Cc1nnnn1/C(=C\c1ccccc1)C(=O)OCC(=O)N1CC2(C)CC1CC(C)(C)C2 (stereo not given)
The activation (% of control) of the first is higher: 106% for the first, 99.2% for the second.

First: CCc1nnc(NC(=O)Cc2cccs2)s1
Second: CCCc1nnc(NC(=O)c2cccs2)s1
The activation (% of control) of the first is lower: 98.1% for the first, 115% for the second.

First: O=C(c1ccc(C(F)(F)F)cc1)C1CCCN(C(=O)c2csnn2)C1 (stereo not given)
Second: O=C(Nc1nnc(C2COc3ccccc3O2)o1)c1ccc(F)cc1 (stereo not given)
The activation (% of control) of the first is lower: 87.3% for the first, 98.5% for the second.

First: N#CCC(=O)N/N=C/c1ccc(SCC(=O)Nc2ccccc2)o1
Second: Cc1ccccc1NCC(=O)N/N=C\c1ccc([N+](=O)[O-])s1
The activation (% of control) of the first is higher: 108% for the first, 92.7% for the second.

Going from O=C1COc2ccc(C(=O)COC(=O)c3cccnc3Cl)cc2N1 to COc1ccc(S(=O)(=O)N2CCCCCC2)cc1C(=O)OCC(=O)Nc1cc(C)on1, the activation (% of control) falls from 109% to 97%.

First: O=C(N/N=C\c1ccc(Br)cc1)c1ccc(Cn2cccn2)o1
Second: CN(C(=O)COc1ccccc1)c1nnc(-c2ccncc2)s1
The activation (% of control) of the first is higher: 118% for the first, 107% for the second.

Compared with C=CCn1c(COc2ccc(F)cc2)nnc1SCC(=O)Nc1cccc(S(N)(=O)=O)c1, Cc1ccc(N(CC(=O)Nc2cccc(N(C)S(C)(=O)=O)c2)S(C)(=O)=O)cc1 is lower in activation (% of control): 97.8% for the first, 92.8% for the second.

First: Cc1c(/C=N/N2C(=O)C3C4C=CC(C4)C3C2=O)c2ccccc2n1C (stereo not given)
Second: Cc1nn(C)c(C)c1Sc1ccccc1N
The activation (% of control) of the first is lower: 90.4% for the first, 99.2% for the second.

First: C/C(=N\OC(=O)c1ccccc1)c1c(C)nc2cc(C)ccn12
Second: CN(C(=O)COc1ncnc2c1cnn2-c1ccccc1)C1CCCCC1
The activation (% of control) of the first is higher: 99.5% for the first, 94.4% for the second.

First: ClC1(Cl)CC1CSc1ncn[nH]1 (stereo not given)
Second: CN(C(=O)CSc1nnnn1-c1ccccc1)C1CCCCC1
The activation (% of control) of the first is lower: 102% for the first, 103% for the second.

Compared with O=C(C1CCN(C2CCN(Cc3ccc4cc(F)ccc4n3)CC2)CC1)N1CCCC1, CN(C(=O)c1ccno1)c1nnc(-c2cccnc2)s1 is higher in activation (% of control): 98.4% for the first, 102% for the second.

Going from N#Cc1c(N)nc2c(c1N)CC(C(F)(F)F)O2 (stereo not given) to O=[N+]([O-])c1ccc(NCCCO)c(C(F)(F)F)c1, the activation (% of control) rises from 92.8% to 105%.

First: Cc1ccc(/C=C/C(=O)Nc2ccc([N+](=O)[O-])c(NC(=O)/C=C/c3ccc(C)o3)c2)o1
Second: O=C(N/N=C/c1ccccn1)C12CC3CC(CC(C3)C1)C2
The activation (% of control) of the first is lower: 101% for the first, 103% for the second.

With O=C(CCSc1ccccc1)N1CCN(c2ccccc2F)CC1 the activation (% of control) was 135% (active).
For COc1cc(CNc2ncn[nH]2)ccc1OCc1ccccc1C, the activation (% of control) was 131% (active).
With CCc1nnc(NC(=O)c2cccs2)s1 the activation (% of control) was 134% (active).
In the case of CN(C)c1ccc(/C=N/NC(=O)c2ccc(Cn3cc(Br)cn3)o2)cc1, the activation (% of control) is reported as 135% (active).
In the case of Cc1cccc(N(CC(=O)Nc2ccc(-c3nc4ccc(C)cc4s3)cc2)S(C)(=O)=O)c1, the activation (% of control) is reported as 142% (active).
In the case of Cc1ccc(/C=C/C(=O)Nc2cc(S(=O)(=O)N3CCCCCC3)ccc2OCC(F)(F)F)o1, the activation (% of control) is reported as 139% (active).
With CN(C(=O)c1ccccn1)c1nnc(-c2ccccn2)s1 the activation (% of control) was 142% (active).
With CN(C(=O)CSc1nncc2ccccc12)C1CCCCC1 the activation (% of control) was 131% (active).
